From PubChem BioAssay
Rows were chosen to be rich in hits. Some 3.5% of all compounds tested hit in one or more screens of this group.
GPR151 activ = activators of human GPR151; Q8TDV0; PathHunter beta-arrestin GPR151 cells, luminescence; activation, % at 11.2 µM; actives 1% (n = 650,000); in the data active = activation above about 4.9%;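 note: 0% = median of compound wells and 100% = cells with positive control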
TEAD-YAP block = TEAD-YAP interaction inhibition; actives 1.4% (n = 640,000); AID 1259422; HEK-TIYL cells, TEAD-Gal4/YAP UAS-luciferase luminescence; inhibition, % at 9.12 µM; in the data active = inhibition above about 32%;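 note: 0% = median of test compound wells and 100% = reference inhibitor wells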
FBW7 activator = activators of human E3 ligase FBW7; AID 1259310; AlphaScreen FBW7–phospho-cyclin E peptide binding, activator screen; normalized activity (activation), % at 26.1 µM; actives 0.13% (n = 650,000); Q969H0; in the data active = normalized activity above about 1.9%;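 note: purified mutant Fbw7 with reduced substrate affinity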
Target sequence (Q969H0 whole entry, looked up): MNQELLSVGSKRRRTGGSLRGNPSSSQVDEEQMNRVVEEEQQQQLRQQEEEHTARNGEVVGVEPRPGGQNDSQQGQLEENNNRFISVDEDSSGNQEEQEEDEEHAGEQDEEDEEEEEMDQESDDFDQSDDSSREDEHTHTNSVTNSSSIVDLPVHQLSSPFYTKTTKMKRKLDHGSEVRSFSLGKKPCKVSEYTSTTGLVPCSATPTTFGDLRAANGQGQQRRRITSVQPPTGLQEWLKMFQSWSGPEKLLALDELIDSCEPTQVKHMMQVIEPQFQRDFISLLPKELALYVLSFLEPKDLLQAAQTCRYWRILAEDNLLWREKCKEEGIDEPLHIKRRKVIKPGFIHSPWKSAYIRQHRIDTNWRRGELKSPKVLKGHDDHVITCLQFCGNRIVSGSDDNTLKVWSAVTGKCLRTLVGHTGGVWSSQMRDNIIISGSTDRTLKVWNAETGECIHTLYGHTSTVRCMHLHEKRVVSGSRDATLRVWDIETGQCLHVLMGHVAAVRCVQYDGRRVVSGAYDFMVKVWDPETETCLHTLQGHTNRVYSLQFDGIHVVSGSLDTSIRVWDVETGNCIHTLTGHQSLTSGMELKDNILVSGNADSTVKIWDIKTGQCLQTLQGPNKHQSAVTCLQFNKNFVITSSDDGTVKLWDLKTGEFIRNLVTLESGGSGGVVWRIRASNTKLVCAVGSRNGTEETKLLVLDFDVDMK
MITF inh = human MITF inhibition, primary screen. inhibition, % at 2.6 µM. actives 0.91% (n = 650,000). O75030. AlphaScreen MITF homodimerization, bead proximity signal; in the data active = inhibition above about 50%;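 note: 0% = vehicle wells with protein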
* marks the source's active call; other numbers are inactive results.

How did Oc1cccc(/C=C/c2ccc3cccc(O)c3n2)c1 do in these assays?
GPR151 activ: -4; TEAD-YAP block: 47*; FBW7 activator: 0; MITF inh: 6

Results for CC(C)(C)OC(=O)N1CCC(c2nc(-c3ccncc3)no2)CC1 ?
GPR151 activ: 2; TEAD-YAP block: 4; FBW7 activator: 0; MITF inh: -13

Results for CCc1c(C(=O)c2ccccc2)oc2ccc3c(C)cc(=O)oc3c12 ?
GPR151 activ: 0; TEAD-YAP block: 41*; FBW7 activator: 0; MITF inh: -6

Results for c1ccc(CSc2nn3cnnc3s2)cc1 ?
GPR151 activ: 0; TEAD-YAP block: 58*; FBW7 activator: 0; MITF inh: -8

How did COc1ccc2nc(NC(=O)c3ccccc3)sc2c1 do in these assays?
GPR151 activ: -7; TEAD-YAP block: 43*; FBW7 activator: 0; MITF inh: -22

What do the screens show for `O=C(O)c1ccc(Nc2nc(Nc3ccc(C(=O)O)cc3)c([N+](=O)[O-])cc2[N+](=O)[O-])cc1`?
GPR151 activ: 0; TEAD-YAP block: 4; FBW7 activator: 1; MITF inh: 7

What do the screens show for `CCn1c(C)nc2cc(C(=O)N(C)C)ccc21`?
GPR151 activ: 0; TEAD-YAP block: 1; FBW7 activator: 0; MITF inh: -19

Results for COc1ccc(N=C2SC(C(=O)Nc3cccc(Cl)c3)CC(=O)N2Cc2ccccc2)cc1 (centres undefined) ?
GPR151 activ: -1; TEAD-YAP block: -3; FBW7 activator: 0; MITF inh: -4

What do the screens show for `CCCC(=O)Nc1nnc(CC)s1`?
GPR151 activ: 0; TEAD-YAP block: -9; FBW7 activator: 0; MITF inh: -4

How did CCOC(=O)N1CCc2c(sc(NC(=O)c3ccc(S(=O)(=O)N(CCOC)CCOC)cc3)c2C(N)=O)C1 do in these assays?
GPR151 activ: 2; TEAD-YAP block: -4; FBW7 activator: 0; MITF inh: -6

How did CN(C)c1ccc(N=Cc2c[nH]c3ccccc23)cc1 do in these assays?
GPR151 activ: -1; TEAD-YAP block: 68*; FBW7 activator: -1; MITF inh: 11

What do the screens show for `Cc1ccc2ccc(C(Nc3ccccn3)c3ccc(C)c(C)c3)c(O)c2n1` (centres undefined)?
GPR151 activ: 0; TEAD-YAP block: 10; FBW7 activator: 0; MITF inh: 9

How did COC(=O)c1c(NC(=S)Nc2ccccc2)sc(Cc2ccccc2)c1C do in these assays?
GPR151 activ: 1; TEAD-YAP block: -4; FBW7 activator: 0; MITF inh: 6

Results for O=C(NCc1ccc2c(c1)OCO2)C(=O)Nc1ccccc1 ?
GPR151 activ: -1; TEAD-YAP block: -22; FBW7 activator: 0; MITF inh: 16

What do the screens show for `Cc1ccccc1C(=O)/C(C#N)=N/Nc1c(C)n(C)n(-c2ccccc2)c1=O`?
GPR151 activ: 0; TEAD-YAP block: 20; FBW7 activator: -1; MITF inh: 70*

How did c1cc(CNc2ccc3ncc(-c4ccc5c(c4)OCO5)n3n2)ccn1 do in these assays?
GPR151 activ: 0; TEAD-YAP block: 50*; FBW7 activator: 0; MITF inh: 5

Results for O=C(NCc1nc2ccccc2[nH]1)c1ccnc(-c2ccc(N3CCOCC3)nc2)c1 ?
GPR151 activ: -2; TEAD-YAP block: 32*; FBW7 activator: 0; MITF inh: 6

What do the screens show for `CCCc1cc(C(=O)Nc2ccc(F)cc2F)no1`?
GPR151 activ: -2; TEAD-YAP block: -31; FBW7 activator: 0; MITF inh: 1

How did O=C(CN1C(=O)C2CCCN2C(=O)c2ccccc21)Nc1ccc(F)cc1 (centres undefined) do in these assays?
GPR151 activ: -1; TEAD-YAP block: 3; FBW7 activator: 0; MITF inh: 1

What do the screens show for `N#Cc1ccc(Oc2ccc(N3C(=O)C4C5C=CC(C5)C4C3=O)cc2)cc1C#N` (centres undefined)?
GPR151 activ: 0; TEAD-YAP block: 40*; FBW7 activator: 2; MITF inh: 19

Results for COc1cccc(C(=O)Nc2ccc(Oc3ccc4c(c3)C(=O)NC4=O)cc2)c1 ?
GPR151 activ: -1; TEAD-YAP block: 51*; FBW7 activator: 0; MITF inh: 7

How did O=C(Nc1ccc(Br)cc1)c1ccc([N+](=O)[O-])cc1[N+](=O)[O-] do in these assays?
GPR151 activ: 0; TEAD-YAP block: -15; FBW7 activator: 0; MITF inh: 17

What do the screens show for `CCCCN1C(C)=CC(=C2C(=O)c3ccccc3C2=O)C=C1C`?
GPR151 activ: -3; TEAD-YAP block: 56*; FBW7 activator: 0; MITF inh: 5

Results for Cc1ccc(-c2cc3c(nn2)-c2ccccc2C3=O)cc1 ?
GPR151 activ: -4; TEAD-YAP block: 81*; FBW7 activator: 0; MITF inh: 9

What do the screens show for `CCN1CCN(S(=O)(=O)c2cc(C(=O)Nc3ccc(Oc4ccccc4)cc3)ccc2F)CC1`?
GPR151 activ: 0; TEAD-YAP block: 66*; FBW7 activator: 0; MITF inh: 1

Results for Cc1ccc(/C=C/C(=O)Nc2nn[nH]n2)o1 ?
GPR151 activ: 2; TEAD-YAP block: 14; FBW7 activator: 0; MITF inh: 39

Results for Cc1cc(NCc2cccc(C(F)(F)F)c2)nc(Nc2ccc(N3CCOCC3)cc2)n1 ?
GPR151 activ: 0; TEAD-YAP block: 47*; FBW7 activator: 0; MITF inh: 9

How did COCCNC(=O)c1ccc2cncc(-c3cc4ccccc4o3)c2n1 do in these assays?
GPR151 activ: 0; TEAD-YAP block: 60*; FBW7 activator: 0; MITF inh: 5

How did Nc1ncc(-c2cccc3ncccc23)nc1NCc1ccccc1 do in these assays?
GPR151 activ: 1; TEAD-YAP block: 48*; FBW7 activator: 1; MITF inh: 21

How did CC1=C(C#N)C(c2cccnc2)C2=C(N1)c1ccccc1C2=O (centres undefined) do in these assays?
GPR151 activ: 0; TEAD-YAP block: 56*; FBW7 activator: 0; MITF inh: -7

What do the screens show for `COc1ccc(CCNc2cc(N3CCCCC3)ccc2[N+](=O)[O-])cc1OC`?
GPR151 activ: 0; TEAD-YAP block: 39*; FBW7 activator: 0; MITF inh: 8

What do the screens show for `Oc1ccccc1-c1nc(Nc2ccc(Br)cc2)c2ccccc2n1`?
GPR151 activ: 0; TEAD-YAP block: -6; FBW7 activator: 0; MITF inh: 6

What do the screens show for `COc1cc(NC(=O)c2ccc(-c3ccc(C(=O)N4CCN(C)CC4)cc3)s2)cc(OC)c1OC`?
GPR151 activ: 3; TEAD-YAP block: 6; FBW7 activator: 0; MITF inh: 12

Results for O=C(O)C1CCN(Cc2ccccn2)CC1 ?
GPR151 activ: 1; TEAD-YAP block: 0; FBW7 activator: 0; MITF inh: -5

How did FC(F)(F)c1nn2cc(-c3ccccc3)nc2s1 do in these assays?
GPR151 activ: 0; TEAD-YAP block: -42; FBW7 activator: 0; MITF inh: -6

Results for CN1CCN(C(=O)c2ccc(-c3nc4ccc(C(=O)NCc5ccccc5)cc4s3)cc2)CC1 ?
GPR151 activ: 1; TEAD-YAP block: 1; FBW7 activator: 0; MITF inh: -1
